# In PubChem BioAssay AID1942 (Johns Hopkins Ion Channel Center, 2009):
# The whole screen tested about 2,400 compounds, of which about 580 (24%) were called active. These entries were drawn from the full list. Unmarked numbers belong to inactive results.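 Rule for the calls: active = activity change at or above the mean plus 3 SD of buffer wells without dofetilide, per plate; inactive = the rest.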
# Target: Potassium voltage-gated channel subfamily KQT member 2 (Rattus norvegicus) (UniProt O88943)
# Sequence (O88943 whole entry, looked up): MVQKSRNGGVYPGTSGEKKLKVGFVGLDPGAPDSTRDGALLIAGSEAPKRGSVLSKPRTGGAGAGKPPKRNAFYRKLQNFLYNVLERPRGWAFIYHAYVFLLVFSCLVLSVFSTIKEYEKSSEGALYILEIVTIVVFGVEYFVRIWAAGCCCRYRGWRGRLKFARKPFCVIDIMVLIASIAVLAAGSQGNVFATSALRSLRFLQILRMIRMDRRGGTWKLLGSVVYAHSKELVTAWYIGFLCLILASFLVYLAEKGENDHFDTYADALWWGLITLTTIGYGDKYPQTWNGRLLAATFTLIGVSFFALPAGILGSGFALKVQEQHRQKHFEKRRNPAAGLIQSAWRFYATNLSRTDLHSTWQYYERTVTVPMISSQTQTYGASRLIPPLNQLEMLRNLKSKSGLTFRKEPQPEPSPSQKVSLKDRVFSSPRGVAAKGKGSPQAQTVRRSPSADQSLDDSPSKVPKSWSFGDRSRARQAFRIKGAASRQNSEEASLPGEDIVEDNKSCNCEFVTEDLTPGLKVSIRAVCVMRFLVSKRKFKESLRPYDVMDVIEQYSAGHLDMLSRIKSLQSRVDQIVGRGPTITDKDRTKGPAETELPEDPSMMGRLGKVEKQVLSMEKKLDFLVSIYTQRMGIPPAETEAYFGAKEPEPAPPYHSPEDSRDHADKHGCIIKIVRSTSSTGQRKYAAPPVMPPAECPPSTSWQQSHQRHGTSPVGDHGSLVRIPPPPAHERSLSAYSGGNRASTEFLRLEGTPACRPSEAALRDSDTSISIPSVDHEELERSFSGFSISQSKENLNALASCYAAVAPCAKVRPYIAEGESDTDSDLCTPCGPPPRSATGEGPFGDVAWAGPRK
# Assay: rat KCNQ2 channel activation by compounds alone, confirmation, counter-screen for hERG block protector project, cell-based, CHO, FluxOR thallium flux (AID 1942);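 note: normalized value minus buffer-control mean plus three SD of buffer wells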
# Details: CHO-KCNQ2 cells, FluxOR thallium flux fluorescence; at 10 µM; stronger effect = higher value
row,SMILES,"activity change, less the hit threshold"
1,CCCn1c(CC)nc([N+](=O)[O-])c1S(=O)(=O)c1ccccc1,-4.3%
2,CCOc1ccc(NC(=S)NC(=O)c2ccco2)cc1,8% (active)
3,O=[N+]([O-])c1cccc(/C=N/N=C\c2ccccc2)c1,-20.8%
4,COc1ccc2nc(N=Nc3c(O)ccc4ccccc34)sc2c1,-4.3%
5,O=C(CSCc1cnn(-c2ccccc2)c1-n1cccc1)NCc1cccnc1,-9%
6,Nc1nonc1C(=O)N1CCCC1,-21%
7,CCCCOC(=O)c1ccc(NC(=S)NC(=O)c2c(Br)c(C)nn2C)cc1,10.4% (active)
8,CCOC(=O)c1c(NC(=S)NC)sc2c1CCCC2,13% (active)
9,COC(=O)c1ccc(Oc2ccc(S(=O)(=O)N3CCCCC3)cc2N)cc1,-21%
10,Cc1sc2nc[nH]c(=S)c2c1-c1ccccc1,41.3% (active)
11,C=CCNC(=S)Nc1nc2c(cc1C(=O)OCC)CCCC2,1.1% (active)
12,CCc1nnc(NC(=O)C2CCCCN2S(=O)(=O)c2ccccc2)s1 (stereo not drawn),-11.7%
13,Cc1noc(C)c1CSc1ncnc2sc3c(c12)CCCCC3,14.8% (active)
14,O=S(=O)(NC(=S)NC1CCCCC1)c1ccc(Cl)cc1,19.8% (active)
15,Cc1cc(C)n(-c2nc3sc4c(c3c(=O)[nH]2)CCCC4)n1,6.2% (active)
16,Cc1ccc(C(=O)N/N=C(/CC(=O)c2cccs2)C(F)(F)F)cc1,5.2% (active)
17,c1ccc(Cn2ncc3c(N4CCN(C(c5ccccc5)c5ccccc5)CC4)ncnc32)cc1,-29.3%
18,Cc1cccc(NC(=S)NNC(=O)c2csc3c2CCC(C)C3)c1 (stereo not drawn),-8.1%
19,CCOc1ccc2nc(/N=C/c3nc(-c4ccc(Br)cc4)oc3O)sc2c1,-9.3%
20,Nc1cccc(Oc2cnccn2)c1,-17.9%
21,COc1ccc(CCNC(=O)c2ccc3c(c2)OCO3)cc1,-18%
22,O=C(Nc1ccc(Cl)c(-c2nc3ccccc3[nH]2)c1)c1cccnc1,-40.7%
23,S=C(NCCc1ccccc1)NCCN1CCOCC1,-16.4%
24,CCOC(=O)Cc1csc(NC(=S)NC(=O)c2ccc(Cl)cc2)n1,-7.1%

row,SMILES,"activity change, less the hit threshold"
1,Cc1cc(C)cc(NC(=O)N2CCCC2C(=O)Nc2ccc(-n3cnnn3)c(C)c2)c1 (stereo not drawn),-19%
2,S=c1[nH]c2ccccc2n2cccc12,-14.5%
3,COc1ccccc1Nc1nnc(SCC(=O)Nc2nc(-c3ccc(F)cc3)cs2)s1,-22.3%
4,O=[N+]([O-])c1cc(Cl)cc(/C=N/NC(=S)Nc2ccc(S(=O)(=O)N3CCOCC3)cc2)c1O,29.8% (active)
5,CCN1C(=O)/C(=C/N2CCc3ccccc32)SC1=S,-17.3%
6,O=C(O)c1ccc2c3n(nc2c1)-c1ccc(Cl)cc1CO3,-11.6%
7,CCOc1ccc(-c2c(=O)n(O)c3ccccc3[n+]2[O-])cc1,52% (active)
8,O=C(COc1ccc2c3c(c(=O)oc2c1)CCC3)N[C@@H](Cc1ccccc1)C(=O)O,8.1% (active)
9,COc1ccc(N2C(=O)CCC(C(=O)O)C2c2ccc(F)cc2)cc1 (stereo not drawn),-16.9%
10,CC(C)(C)OC(=O)NCCCC(CCCNC(=O)OC(C)(C)C)C(=O)O,-22.6%
11,CCCN(CC(=O)Nc1ccccc1C)C(=O)CCl,-25.4%
12,COc1ccc2nc(N3CCCCC3)c(/C=C3\SC(=S)NC3=O)cc2c1,-17.9%
13,CCCn1nnnc1NC(=O)c1cc(Cl)ccc1Cl,-33.4%
14,O=C(COc1ccc2c3c(c(=O)oc2c1)CCC3)NCC1CCC(C(=O)O)CC1 (stereo not drawn),-17.1%
15,O=C(NC(=S)NNC(=O)[C@H]1C[C@@H]1c1ccccc1)c1cccc(F)c1,-30.9%
16,COc1cc(C2NC(=O)NC(O)(C(F)(F)F)C2C(C)=O)cc(OC)c1OC (stereo not drawn),-20.3%
17,Cc1ccc(CN2CCN(CC(=O)NC(C)c3ccc4c(c3)OCCO4)C2=O)cc1 (stereo not drawn),16.9% (active)
18,Cc1ccc(C(=O)O)cc1-c1ccc(/C=C2\SC(=O)N(CC(=O)Nc3ccccc3)C2=O)o1,-22%
19,O=c1c2ccccc2[nH]c(=S)n1C1CCCCC1,-15.1%
20,CC(=O)C1=C(C)NC(=O)NC1/C=C/c1ccccc1 (stereo not drawn),-23%
21,O=C(NC(=S)N(CCc1ccccc1)CCc1ccccc1)c1ccco1,36% (active)
22,CC(Oc1ccccc1F)C(=O)NC1CCS(=O)(=O)C1 (stereo not drawn),-17.8%
23,Cc1cc(C)n(-c2nc(NCCCN(C)C)c3c4c(sc3n2)CCCC4)n1,-15.9%
24,O=C(Cc1ccccc1)Nn1c(-c2ccccc2)nc2ccccc2c1=O,29.9% (active)
